Assay results as given in PubChem BioAssay (NCI).
Values joined by “and” are separate entries in the source; they are usually repeats but may differ in a detail not shown here. Equal values may be shown once. About 83,000 compounds went through this panel and 20% of them were active in at least one assay; those are over-represented in the sample as a whole.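 48-hour exposure, single concentration, 96-well plates; percent growth endpoint where 0 means no net growth. Active: below 10.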 Unmarked numbers belong to inactive results. Active and inactive are the calls of the source.

What was measured:
Experiment in all cases: NCI-60 one-dose screen, 48 h (100 = growth as untreated, 0 = no growth, -100 = all killed)
Conditions in all cases: 10 µM unless noted
[1] = test system: NCI-H23 lung
[2] = test system: NCI-H226 lung
[3] = test system: NCI-H322M lung
[4] = test system: HOP-62 NSCLC
[5] = test system: NCI-H460 lung
[6] = test system: HOP-92 NSCLC
[7] = test system: NCI-H522 lung
[8] = test system: A549/ATCC NSCLC
[9] = test system: 786-0 renal
[10] = test system: COLO 205 colon
[11] = test system: DU-145 prostate
[12] = test system: K-562 leukemia
[13] = test system: MALME-3M melanoma
[14] = test system: MDA-MB-231 breast
[15] = test system: RXF 393 renal
[16] = test system: SF-268 CNS
[17] = test system: SF-295 CNS
[18] = test system: SF-539 CNS
[19] = test system: UACC-257 melanoma
[20] = test system: M14 melanoma

Compound | growth [1] | growth [2] | growth [3] | growth [4] | growth [5] | growth [6] | growth [7] | growth [8] | growth [9] | growth [10] | growth [11] | growth [12] | growth [13] | growth [14] | growth [15] | growth [16] | growth [17] | growth [18] | growth [19] | growth [20]
Cn1c(N)c(N=O)c(=O)n(C)c1=O | 96.2% | 115% and 104% | 113% and 88.7% | 101% and 108% | 111% and 102% | 103% | 97% and 73.4% | 106% and 96.8% | 108% and 103% | 107% and 117% | 108% and 102% | 86.8% and 108% | 115% and 90.9% | 108% and 98.7% | 170% and 109% | 94.6% and 90.7% | 105% and 103% | 107% and 100% | 101% | 100% and 96.7%
CCNC1=CC(=O)c2ncccc2C1=O | -49.7% (active) | 33.9% | 13.9% | -42.5% (active) | -78.3% (active) | 145% | -46.3% (active) | -54.8% (active) | 83.6% | -62.5% (active) | -92.9% (active) | 21.2% | -84.6% (active) | 51.2% | 99% | 58.3% | -71.1% (active) | -59.3% (active) | -13.5% (active) | -87.4% (active)
CC(C)(C)OC(=O)NCCc1ccc(N)cc1 | 104% | 94.9% | 103% | 96.1% | 97.4% | 88.4% | 83.5% | 91% | 100% | 110% | 103% | 101% | 95.8% | 85.6% | 115% | 96.3% | 99.2% | 107% | 98.2% | 104%
CCC(C)(O)CCC(C)(O)CC (stereo not given) | 87.1% | 108% | 102% | 93.5% | 116% | 104% | 103% | 106% | 99.3% | 108% | 105% | 99.3% | 93.6% | 109% | 130% | 99.2% | 102% | 103% | 106% | 103%
ON=C(C1CCCCC1)C1CCCCC1 | 97.8% | 102% | 93.2% | 99.5% | 108% | 85.7% | 107% | 95.9% | 99.9% | 109% | 107% | 108% | 91.9% | 95.3% | 109% | 98.1% | 105% | 96.3% | 99.5% | 109%
CCOC(=O)c1ccncc1 | 109% | 91.3% | 106% | 98.5% | 104% | 108% | 98.3% | 104% | 106% | 103% | 104% | 99.3% | 113% | 110% | 107% | 101% | 96.2% | 108% | 116% | 102%
O=C(N=C1C(=O)C2(CCCCC2)C2(N=C(c3ccccc3)OC2=O)C12CCCCC2)c1ccccc1 (stereo not given) | 66.9% | 70.2% | 96% | 96.8% | 69.5% | 41.7% | 37.9% | 5.7% (active) | 77.7% | 94% | 79% | 54.4% | 77.6% | 74.4% | 69.5% | 77.8% | 77.3% | 82.3% | 67.7% | 78%
CCn1c2ccc(N(C)C)cc2c2cc(N(C)C)ccc21 | 92.1% | 97.4% | 95.2% | 90.2% | 99.8% | 90.6% | 77.3% | 85.7% | 102% | 46.8% | 108% | 90.6% | 111% | 83.8% | 97.3% | 92.8% | 104% | 100% | 93% | 102%
CCN(CC)C(=S)SCCO | 93.3% | 99.3% | 97.1% | 104% | 104% | 109% | 95.5% | 99.3% | 104% | 114% | 107% | 97% | 99.7% | 101% | 106% | 102% | 106% | 102% | 96.3% | 106%
Cc1c(Cl)cc(Cl)c(N)c1Cl | 103% | 102% | 115% | 107% | 105% | 76.9% | 97.4% | 107% | 109% | 108% | 121% | 106% | 109% | 98.9% | 108% | 104% | 102% | 96.4% | 106% | 105%
CC(=O)c1cccc(OC(=O)c2ccccc2)c1 | 101% | 101% | 136% | 104% | 107% | 82.9% | 84.7% | 99% | 102% | 107% | 114% | 92% | 110% | 102% | 117% | 106% | 124% | 109% | 101% | 93.1%
CCN(CC)CCO/N=C1\CC(c2ccc(OC)c(OC)c2)Oc2ccccc21 (stereo not given) | 96.2% | 84.7% | 94.8% | 104% | 104% | 79.6% | 88.2% | 97% | 81.1% | 97.5% | 105% | 82.6% | 107% | 101% | 65.5% | 99.3% | 98.2% | 94.7% | 101% | 99.9%
O=C(NC(=O)c1ccc(F)c(Cl)c1)NC1CC1 | 104% and 98.8% | 99.6% and 90.7% | 113% and 110% | 107% and 101% | 100% and 102% | 99.8% | 75.7% and 85.1% | 81.8% and 99.2% | 98.7% and 94.1% | 113% and 108% | 106% and 98.7% | 78.4% and 95.9% | 107% and 98.9% | 117% | 113% | 103% | 104% and 99.5% | 110% and 98.4% | 97.3% and 103% | 94.7% and 109%
Cc1nc2c(=O)[nH]c(=S)[nH]c2[nH]c1=O | 108% and 101% | 100% and 104% | 98% and 111% | 108% and 99.1% | 106% and 110% | 111% | 105% and 100% | 103% and 105% | 112% and 107% | 108% and 115% | 112% and 119% | 102% | 108% | 112% and 102% | 111% and 125% | 109% and 104% | 111% and 94.6% | 104% and 99.1% | 110% and 97.8% | 113% and 110%
CC(=O)c1cc2ccccc2o1 | 97.9% | 107% | 110% | 99.7% | 108% | 106% | 84.1% | 104% | 94.1% | 114% | 112% | 97.9% | 107% | 99.9% | 119% | 106% | 103% | 89% | 114% | 99.5%
N#CC1c2ccccc2C=CN1C(=O)c1ccccc1 (stereo not given) | 104% and 112% | 103% and 89.1% | 105% and 103% | 126% and 101% | 106% and 98.9% | 75.5% | 103% and 91.7% | 104% and 107% | 107% and 102% | 126% and 157% | 108% and 94.1% | 99.6% and 112% | 94.8% and 108% | 96% and 94.1% | 136% and 118% | 111% and 84.8% | 101% and 93.3% | 112% and 86.6% | 103% and 113% | 99.9% and 98.7%
CC1OS(=O)OC1C (stereo not given) | 101% and 95.8% | 103% and 101% | 108% and 94% | 101% and 105% | 104% and 102% | 114% and 96.3% | 68.9% and 94.9% | 97.9% and 104% | 103% and 105% | 112% and 102% | 113% and 102% | 82.6% and 110% | 107% and 91% | 109% | 99.4% and 104% | 110% | 100% | 97.4% and 99.1% | 99.8% and 94.2% | 99.1% and 102%
Clc1ccc2c(c1)N(C1CCCN(Cc3ccccc3)C1)c1ccccc1S2 (stereo not given) | 61.9% | 82.1% | 31.1% | 82.1% | 25.4% | 51.7% | 14.9% | 35% | 61.8% | 3.47% (active) | 74.1% | 18.5% | 78.4% | 51.8% | -15.7% (active) | 39.2% | 77.6% | 40.8% | 55.1% | -26.9% (active)
CC(C)(C)C1CCC(=NO)CC1 (stereo not given) | 95.5% | 99.9% | 106% | 95.9% | 99.6% | 71.4% | 92.5% | 91.6% | 94.5% | 117% | 112% | 128% | 103% | 104% | 90.6% | 109% | 98.3% | 96.2% | 76.4% | 100%
CCCCCCCCCCCCCCCCC(=O)O | 97.6% | 101% | 98% | 104% | 108% | 110% | 102% | 104% | 97.7% | 114% | 107% | 89.5% | 98.3% | 105% | 99.5% | 102% | 104% | 106% | 101% | 104%
COCCNC(C)=O | 107% | 90.3% | 108% | 98.4% | 102% | 102% | 96.6% | 104% | 97.5% | 108% | 112% | 105% | 114% | 99.2% | 104% | 101% | 96.3% | 99.5% | 112% | 109%
N=C(N)N1CCc2ccccc2C1 | 87.2% and 106% | 97.6% and 108% | 98.6% and 116% | 93.1% and 96.8% | 103% and 95.5% | 156% | 83.9% and 118% | 81.9% and 96.9% | 87.5% and 112% | 100% and 106% | 105% and 97.3% | 71.4% and 108% | 82% and 110% | 99% and 103% | 97.2% and 121% | 98.9% and 97.3% | 88% and 106% | 104% and 96.8% | 86.5% and 95.4% | 93.2% and 108%
Cc1cnc(N)s1 | 97.5% | 90.6% | 99.6% | 78.3% | 105% | 91.3% | 77.9% | 69% | 106% | 102% | 106% | 92.9% | 98.1% | 91.6% | 105% | 93.8% | 98.3% | 103% | 84.4% | 91.9%
Cc1cccc(Cl)c1N | 99.6% | 118% | 127% | 104% | 107% | 94.1% | 105% | 96.4% | 113% | 119% | 109% | 107% | 111% | 114% | 126% | 105% | 102% | 111% | 95.5% | 105%
CC1CC(O)CC(C)(C)C1.CC1CC(O)CC(C)(C)C1.CC1CC(O)CC(C)(C)C1.CC1CC(O)CC(C)(C)C1.[Ti] (stereo not given) | 104% | 97.2% | 105% | 103% | 109% | 99.2% | 112% | 92.6% | 107% | 108% | 121% | 98.2% | 103% | 96.2% | 112% | 115% | 102% | 107% | 113% | 96%
CCOCCC(=O)O | 110% | 99.4% | 113% | 115% | 102% | 80.5% | 102% | 115% | 103% | 110% | 121% | 108% | 116% | 105% | 108% | 112% | 102% | 102% | 114% | 102%
OCc1cccc(F)c1 | 79.6% | 104% | 90.2% | 100% | 41.8% | 118% | 67.8% | 99.3% | 103% | 90.1% | 3.58% (active) | 99.4% | 106% | 89.6% | 67.8% | 97.4% | 72.3% | 111% | 101% | 94.9%
